Data from PubChem BioAssay AID1159580 (chemical genetic matrix, 2015).
“And” between values parts separate entries of the source, which are not always exact repeats. Identical values can stand only once. In all, about 5,500 compounds went through this assay and about 2,000 (36%) were called active. About 18% were inconclusive and are not listed. No stated cut-off is given here; in the data, active means normalized growth mostly below about 0.91 (no sharp cut-off); inconclusive means no clear call, values can overlap the other calls; inactive means mostly above about 0.92. Some of the results follow.

Assay: chemical genetic growth profiling, strain panel (AID 1159580);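 further: tested at 20 µM; growth read once vehicle control cultures reached saturation at 30 °C; 1 = growth at the plate median or of vehicle wells; lower values mean less growth of the strain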
Details: S. cerevisiae deletion strains, growth OD

Measured: normalized growth

C[C@@H]1CC[C@H]2[C@@H](C)C(O)O[C@@H]3O[C@@]4(C)CC[C@@H]1[C@]32OO4 (some centres not stated)
active: locus YAL013W, strain DEP1, active compounds read low 0.528 | locus YAL021C, strain ccr4, active compounds read low 0.507 | locus YAL026C, strain drs2, active compounds read low 0.358 | locus YAL030W, strain snc1, active compounds read low 0.319 | locus YBL061C, strain skt5, active compounds read low 0.337 | locus YBR009C, strain hhf1, active compounds read low 0.215 | locus YBR023C, strain chs3, active compounds read low 0.331 | locus YBR171W, strain sec66, active compounds read low 0.608 | locus YBR229C, strain ROT2, active compounds read low 0.7 | locus YBR231C, strain swc5, active compounds read low 0.253 | locus YBR279W, strain paf1, active compounds read low 0.276 | locus YCL011C, strain gbp2, active compounds read low 0.231 | locus YCL016C, strain dcc1, active compounds read low 0.275 | locus YCL029C, strain bik1, active compounds read low 0.325 | locus YCL061C, strain MRC1, active compounds read low 0.312 | locus YCL069W, strain vba3, active compounds read low 0.315 | locus YCR088W, strain abp1, active compounds read low 0.321 | locus YDL005C, strain med2, active compounds read low 0.448 | locus YDL035C, strain GPR1, active compounds read low 0.295 | locus YDL040C, strain nat1, active compounds read low 0.408 | locus YDL074C, strain BRE1, active compounds read low 0.556 | locus YDL101C, strain DUN1, active compounds read low 0.325 | locus YDL134C, strain PPH21, active compounds read low 0.314 | locus YDL185W, strain tfp1, active compounds read low 0.139 | locus YDL192W, strain arf1, active compounds read low 0.547 | locus YDR001C, strain nth1, active compounds read low 0.377 | locus YDR069C, strain doa4, active compounds read low 0.386 | locus YDR101C, strain arx1, active compounds read low 0.459 | locus YDR137W, strain rgp1, active compounds read low 0.348 | locus YDR150W, strain NUM1, active compounds read low 0.262 | locus YDR159W, strain sac3, active compounds read low 0.471 | locus YDR162C, strain NBP2, active compounds read low 0.356 | locus YDR195W, strain ref2 0.54 | locus YDR297W, strain sur2, active compounds read low 0.384 | locus YDR318W, strain mcm21, active compounds read low 0.258 | locus YDR334W, strain swr1, active compounds read low 0.276 | locus YDR335W, strain msn5, active compounds read low 0.492 | locus YDR388W, active compounds read low 0.316 | locus YDR392W, strain spt3, active compounds read low 0.133 | locus YDR502C, strain sam2, active compounds read low 0.415 | locus YEL003W, strain gim4, active compounds read low 0.237 | locus YEL037C, strain rad23, active compounds read low 0.407 | locus YEL061C, strain CIN8 (second series), active compounds read low 0.295 | locus YEL061C, strain CIN8, active compounds read low 0.302 | locus YER015W, strain faa2, active compounds read low 0.179 | locus YER016W, strain bim1, active compounds read low 0.235 | locus YER110C, active compounds read low 0.275 | locus YER111C, strain swi4, active compounds read low 0.5 | locus YER155C, strain BEM2 (second series), active compounds read low 0.568 | locus YER155C, strain BEM2, active compounds read low 0.345 | locus YER167W, strain BCK2, active compounds read low 0.198 | locus YFR010W, strain ubp6, active compounds read low 0.391 | locus YGL078C, strain dbp3, active compounds read low 0.477 | locus YGL086W, strain mad1, active compounds read low 0.279 | locus YGL167C, strain pmr1, active compounds read low 0.781 | locus YGL173C, strain kem1, active compounds read low 0.729 | locus YGL227W, strain vid30, active compounds read low 0.254 | locus YGL240W, strain doc1, active compounds read low 0.23 | locus YGL248W, strain PDE1, active compounds read low 0.282 | locus YGL253W, strain hxk2, active compounds read low 0.251 | locus YGR078C, strain PAC10, active compounds read low 0.527 | locus YGR135W, strain pre9, active compounds read low 0.653 | locus YGR229C, strain SMI1, active compounds read low 0.286 | locus YGR252W, strain gcn5, active compounds read low 0.665 | locus YHR013C, strain ard1, active compounds read low 0.234 | locus YHR027C, strain rpn1, active compounds read low 0.221 | locus YHR030C, strain SLT2, active compounds read low 0.252 and 0.332 | locus YHR079C, strain IRE1 (second series), active compounds read low 0.359 | locus YHR079C, strain IRE1, active compounds read low 0.3 | locus YHR094C, strain hxt1, active compounds read low 0.388 | locus YHR129C, strain ARP1, active compounds read low 0.331 | locus YHR142W, strain chs7, active compounds read low 0.284 | locus YHR200W, strain rpn10, active compounds read low 0.562 | locus YIL066C, strain RNR3, active compounds read low 0.229 | locus YIL073C, strain SPO22, active compounds read low 0.308 | locus YIL125W, strain kgd1, active compounds read low 0.411 | locus YIR030C, strain dcg1, active compounds read low 0.381 | locus YJL092W, strain hpr5, active compounds read low 0.346 | locus YJL095W, strain BCK1 (second series), active compounds read low 0.267 | locus YJL095W, strain BCK1, active compounds read low 0.298 and 0.302 | locus YJL115W, strain asf1, active compounds read low 0.443 | locus YJL129C, strain trk1, active compounds read low 0.538 | locus YJL134W, strain LCB3, active compounds read low 0.589 | locus YJL154C, strain vps35, active compounds read low 0.42 | locus YJL164C, strain tpk1, active compounds read low 0.248 | locus YJL166W, strain qcr8, active compounds read low 0.167 | locus YJL168C, strain set2, active compounds read low 0.422 | locus YJL187C, strain SWE1 (second series), active compounds read low 0.392 | locus YJL187C, strain SWE1, active compounds read low 0.299 | locus YJR043C, strain POL32, active compounds read low 0.369 | locus YJR066W, strain TOR1, active compounds read low 0.319
inactive: locus YBR021W, strain FUR4, active compounds read low 0.857
